# Assay results taken from the supplement of paper PMC9492666.
# Counter-ions that a name gives are not always drawn.
# Tested on: MDA-MB-231
# Experiment: relative cell viability, compound + erastin, vs DMSO (fraction of DMSO control); higher = less growth inhibition
# Conditions: 72 h
# 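Further: viability read by CCK-8 kit in 96-well plates, part of a combination screen pairing lipid-metabolism-targeting compounds with erastin.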
row,Compound,relative cell viability
1,C/C=C/c1cc(OC)c(OC)cc1OC [alpha-Asarone] + CCOc1ccccc1-n1c(C(C)N2CCN(C(=O)COc3ccc(Cl)cc3)CC2)nc2ccccc2c1=O [erastin],0.774
2,O=C(O)Cn1nnc(-c2cc(N3CCC(Oc4cc(F)ccc4Br)CC3)no2)n1 + CCOc1ccccc1-n1c(C(C)N2CCN(C(=O)COc3ccc(Cl)cc3)CC2)nc2ccccc2c1=O [erastin],0.679
3,Cc1cccc(Nc2cc(Cl)nc(SCC(=O)O)n2)c1C [Pirinixic Acid] + CCOc1ccccc1-n1c(C(C)N2CCN(C(=O)COc3ccc(Cl)cc3)CC2)nc2ccccc2c1=O [erastin],0.74
4,C[C@H](CCCC(C)(C)O)[C@H]1CC[C@H]2[C@@H]3CC=C4C[C@@H](O)CC[C@]4(C)[C@H]3CC[C@]12C [25-Hydroxycholesterol] + CCOc1ccccc1-n1c(C(C)N2CCN(C(=O)COc3ccc(Cl)cc3)CC2)nc2ccccc2c1=O [erastin],0.483
5,COc1ccc2c(c1)c(CC(=O)O)c(C)n2C(=O)c1ccc(Cl)cc1 [Indometacin] + CCOc1ccccc1-n1c(C(C)N2CCN(C(=O)COc3ccc(Cl)cc3)CC2)nc2ccccc2c1=O [erastin],0.639
6,C[C@H]1N=C(N(C)C)N=C(N)N1 [Imeglimin hydrochloride] + CCOc1ccccc1-n1c(C(C)N2CCN(C(=O)COc3ccc(Cl)cc3)CC2)nc2ccccc2c1=O [erastin],0.695
7,CCOP(=O)(OCC)C(=Cc1cc(C(C)(C)C)c(O)c(C(C)(C)C)c1)P(=O)(OCC)OCC + CCOc1ccccc1-n1c(C(C)N2CCN(C(=O)COc3ccc(Cl)cc3)CC2)nc2ccccc2c1=O [erastin],0.648
8,O=C(O)c1cccnc1Nc1cccc(C(F)(F)F)c1 [Niflumic acid] + CCOc1ccccc1-n1c(C(C)N2CCN(C(=O)COc3ccc(Cl)cc3)CC2)nc2ccccc2c1=O [erastin],0.599
9,COc1ccc(-c2cc(=O)c3c(O)c(OC)c(OC)c(OC)c3o2)cc1OC + CCOc1ccccc1-n1c(C(C)N2CCN(C(=O)COc3ccc(Cl)cc3)CC2)nc2ccccc2c1=O [erastin],0.784
10,CC(C)c1cc(C(C)C)c(CC(=O)NS(=O)(=O)Oc2c(C(C)C)cccc2C(C)C)c(C(C)C)c1 [Avasimibe] + CCOc1ccccc1-n1c(C(C)N2CCN(C(=O)COc3ccc(Cl)cc3)CC2)nc2ccccc2c1=O [erastin],0.791
11,Cc1cc(C)c(S(=O)(=O)Nc2cccc(C(F)(F)F)c2)c(C)c1 + CCOc1ccccc1-n1c(C(C)N2CCN(C(=O)COc3ccc(Cl)cc3)CC2)nc2ccccc2c1=O [erastin],0.98
12,CC(=O)Oc1cc(C(F)(F)F)ccc1C(=O)O [Triflusal] + CCOc1ccccc1-n1c(C(C)N2CCN(C(=O)COc3ccc(Cl)cc3)CC2)nc2ccccc2c1=O [erastin],0.648
13,CN(C)C(=N)NC(=N)N [Metformin hydrochloride] + CCOc1ccccc1-n1c(C(C)N2CCN(C(=O)COc3ccc(Cl)cc3)CC2)nc2ccccc2c1=O [erastin],1.03
14,Cc1cc([N+](=O)[O-])ccc1NS(=O)(=O)c1cc(Cl)ccc1Cl + CCOc1ccccc1-n1c(C(C)N2CCN(C(=O)COc3ccc(Cl)cc3)CC2)nc2ccccc2c1=O [erastin],0.616
15,COC(=O)/C=C/c1cccc(N(Cc2ccc(-c3ccc(N(C)C)cc3)cc2)C(=O)C2CCCCC2)c1 [Fexaramine] + CCOc1ccccc1-n1c(C(C)N2CCN(C(=O)COc3ccc(Cl)cc3)CC2)nc2ccccc2c1=O [erastin],1.08
16,C=C[C@H]1CN2CC[C@H]1C[C@@H]2[C@@H](O)c1ccnc2ccc(OC)cc12 [Quinidine sulfate] + CCOc1ccccc1-n1c(C(C)N2CCN(C(=O)COc3ccc(Cl)cc3)CC2)nc2ccccc2c1=O [erastin],0.398
17,CN1CCN(c2ccc(/C=C(\C#N)c3ccccc3Br)cc2)CC1 [DG172 (dihydrochloride)] + CCOc1ccccc1-n1c(C(C)N2CCN(C(=O)COc3ccc(Cl)cc3)CC2)nc2ccccc2c1=O [erastin],0.608
18,CC[C@H](C)C(=O)O[C@H]1C[C@H](O)C=C2C=C[C@H](C)[C@H](CC[C@@H](O)C[C@@H](O)CC(=O)O)[C@H]21 [Pravastatin sodium] + CCOc1ccccc1-n1c(C(C)N2CCN(C(=O)COc3ccc(Cl)cc3)CC2)nc2ccccc2c1=O [erastin],1.05
